Laboratory results as given in PubChem BioAssay (NCATS).
“And” between values parts separate entries of the source, which are not always exact repeats. Equal entries are not always repeated. Inconclusive results are not listed. The source made the active and inactive calls. Unless noted, calls follow the shape of the dose curve; as a rule, active = well fitted curve in the direction sought with a large enough effect; inconclusive = small, poorly fitted or top-dose-only effect, or another doubt; inactive = no such curve, though single readings can be large; an effect the other way counts as inactive or inconclusive.

What was measured:
[1] = qHTS Assay for Identifying Gametocytocidal Compounds (AID 743244); also: potency is read from the fitted curve at half-maximal effect;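 as to max response: % is scaled to controls: 0 for no effect and ±100 for the full control effect; actives lower the fluorescent signal which means gametocytes are killed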; settings: P. falciparum 3D7 stage III-V gametocytes, alamarBlue, 72 h; max response: stronger effect = lower value
Summary of the method: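 In this qHTS viability screen, late-stage 3D7 gametocytes are incubated with compound for 72 h, then with alamarBlue for 24 h; reduced resorufin fluorescence marks killing.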

[2] = qHTS profiling for inhibitors of Plasmodium falciparum (3D7) proliferation (AID 743322; call rule not given here;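 also: infected erythrocytes exposed to compound for 72 h before lysis; 100% = DMSO vehicle wells and 0% = 0.29 µM artemisinin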); settings: P. falciparum 3D7 proliferation; at 28.7 µM (top of the series) unless noted
Summary of the method: (§1)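 Parasite DNA was quantified by SYBR Green I fluorescence (ex 485, em 535 nm) after overnight lysis in saponin/Triton buffer at room temperature. Cultures at 0.3% parasitemia and 2.5% hematocrit were first exposed to compound for 72 h at 37 C; signals were normalised to artemisinin (0.29 uM) and vehicle wells.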

[3] = qHTS profiling for inhibitors of Plasmodium falciparum (DD2) proliferation (AID 743323; call rule not given here); settings: lower = more inhibition; at 28.7 µM (top of the series) unless noted
Summary of the method: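 Parasite DNA quantified by SYBR Green fluorescence (ex 485, em 535 nm) after saponin/Triton lysis and overnight dark incubation. Cultures: 0.3% parasitemia, 2.5% hematocrit, 72 h, 37 C; data scaled between DMSO and 0.29 uM artemisinin.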

[4] = qHTS profiling for inhibitors of Plasmodium falciparum (HB3) proliferation (AID 743324); settings: Plasmodium falciparum HB3 blood-stage proliferation; at 28.7 µM (top of the series) unless noted;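 also: 100% = DMSO vehicle wells and 0% = artemisinin-treated control wells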
Summary of the method: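 SYBR Green fluorescence (485 ex/535 em) of lysed cultures, incubated overnight at room temperature in the dark, quantifies parasite DNA. Infected erythrocytes at 0.3% parasitemia and 2.5% hematocrit were exposed 72 h; values normalized to DMSO and 0.29 uM artemisinin controls.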

[5] = qHTS profiling of the MIPE4 collection as inhibitors of Plasmodium falciparum (3D7) proliferation (AID 743344; call rule not given here;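 also: scaled between DMSO vehicle wells and 0.29 µM artemisinin as full inhibition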); settings: P. falciparum 3D7 in erythrocytes, SYBR Green DNA fluorescence, 72 h; at 28.5 µM (top of the series) unless noted
Summary of the method: as §1

[6] = qHTS profiling of the MIPE4 collection as inhibitors of Plasmodium falciparum (DD2) proliferation (AID 743345; call rule not given here); settings: P. falciparum Dd2 in erythrocytes, SYBR Green DNA, 72 h; at 28.5 µM (top of the series) unless noted
Summary of the method: as §1

[7] = qHTS profiling of the MIPE4 collection as inhibitors of Plasmodium falciparum (HB3) proliferation (AID 743347; call rule not given here;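 also: plate controls were DMSO vehicle wells for no effect and artemisinin wells for full effect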); settings: P. falciparum HB3 in erythrocytes, SYBR Green DNA, 72 h; at 28.5 µM (top of the series) unless noted
Summary of the method: as §1

[8] = High-throughput drug toxicity screening in the BPDCN cell line Gen2.2 (AID 1224824; call rule not given here;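 also: cells exposed to compounds for 48 h before reading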); settings: Gen2.2 BPDCN cells; at 45.8 µM (top of the series) unless noted
Summary of the method: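 Gen2.2 cells (500/well) in phenol red-free RPMI with 10% FBS were exposed to compounds for 48 h at 37 °C, 5% CO2. Viability was read by CellTiter-Glo luminescence and normalized to DMSO (100%) and 9.2 uM bortezomib (0%).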

[9] = High-throughput drug toxicity screening in the BPDCN cell line Cal-1 (AID 1224825; call rule not given here); settings: Cal-1 BPDCN cell viability, qHTS; at 45.8 µM (top of the series) unless noted
Summary of the method: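 Viability of the BPDCN line Cal-1 is measured as ATP-based luminescence (CellTiter-Glo) following 48 h incubation with compounds. Percent activity uses DMSO-treated wells as 100% and 9.2 uM bortezomib as 0%.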

[10] = qHTS assay for measurement of the activity of small molecule inhibitors on Zika virus induced Caspase-3 activity in human iPSC derived neural progenitor cells (hNPCs) (AID 1224857); also: % of control where 0% means no effect; nearly all actives have a fitted effect of over 65% in size
Summary of the method: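 In medium with heparin 2 ug/ml and cyclopamine 2 uM, hNPCs (350 cells/well) received compound for one hour and then Zika virus at 2 FFU/cell; caspase activity was measured by Caspase-Glo 3/7 luminescence 6 h post-infection.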

[11] = qHTS assay for measurement of the activity of small molecule inhibitors on Zika virus induced Caspase-3 activity in human astrocytoma cells (AID 1224859);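 also: plate controls were ZIKV-infected untreated cells for no effect and uninfected cells for full effect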
Summary of the method: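 A cell-based luminescent caspase-3/7 assay used SNB-19 cells infected with ZIKV (2 FFU/cell) for 6 h following 1 h compound pretreatment.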

[12] = qHTS profiling of the MIPE4 collection as inhibitors of Plasmodium falciparum (DD2) proliferation (Rep 2) (AID 743346; call rule not given here); settings: P. falciparum Dd2 in erythrocytes, SYBR Green DNA, 72 h; at 28.5 µM (top of the series) unless noted
Summary of the method: as §1

[13] = qHTS Screen of the MIPE 4.0 Collection Against Ewings Sarcoma (TC71) (AID 1259253); also: nearly all actives have a fitted effect of over 40% in size; also: potency is read from the fitted curve at half-maximal effect
Summary of the method: (§2)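 Here, cells in 5% FBS RPMI were exposed for two days (48 h) to compound dilutions added four hours after plating. ATP-based CellTiter-Glo luminescence measured viability, normalized to vehicle and no-cell blanks.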

[14] = qHTS Screen of the MIPE 4.0 Collection Against Ewings Sarcoma (EW8) (AID 1259255); also: nearly all actives have a fitted effect of over 35% in size; also: potency is read from the fitted curve at half-maximal effect;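 as to viability: 100% = DMSO-treated cells and 0% = medium-only wells without cells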
Summary of the method: as §2

[15] = qHTS Screen of the MIPE 4.0 Collection Against Ewings Sarcoma (RDES) (AID 1259252); also: nearly all actives have a fitted effect of over 35% in size; also: potency is read from the fitted curve at half-maximal effect
Summary of the method: as §2

[16] = molecular target: Hexokinase-4 (Homo sapiens) + Glucokinase regulatory protein (Homo sapiens) (UniProt P35557+Q14397); assay: qHTS assay for inhibitors of recombinant human GCK-GKRP interaction: HTRF assay (AID 743207);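 also: 0% = DMSO with GCK present and -100% = DMSO wells lacking GCK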
Sequence of Hexokinase-4 (Homo sapiens) + Glucokinase regulatory protein (Homo sapiens) (P35557 whole entry, looked up): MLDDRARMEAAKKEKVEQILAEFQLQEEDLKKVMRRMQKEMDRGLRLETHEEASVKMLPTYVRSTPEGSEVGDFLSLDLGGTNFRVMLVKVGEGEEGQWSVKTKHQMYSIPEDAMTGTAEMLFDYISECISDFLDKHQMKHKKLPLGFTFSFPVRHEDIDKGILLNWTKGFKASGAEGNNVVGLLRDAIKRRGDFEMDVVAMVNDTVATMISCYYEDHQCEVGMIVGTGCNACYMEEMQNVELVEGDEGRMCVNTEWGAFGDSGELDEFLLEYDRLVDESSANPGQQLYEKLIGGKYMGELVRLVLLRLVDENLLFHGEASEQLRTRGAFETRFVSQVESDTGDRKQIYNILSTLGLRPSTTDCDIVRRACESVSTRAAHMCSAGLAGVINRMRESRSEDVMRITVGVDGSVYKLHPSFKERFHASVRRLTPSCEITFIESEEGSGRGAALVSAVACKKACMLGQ
Sequence of Hexokinase-4 (Homo sapiens) + Glucokinase regulatory protein (Homo sapiens) (Q14397 whole entry, looked up): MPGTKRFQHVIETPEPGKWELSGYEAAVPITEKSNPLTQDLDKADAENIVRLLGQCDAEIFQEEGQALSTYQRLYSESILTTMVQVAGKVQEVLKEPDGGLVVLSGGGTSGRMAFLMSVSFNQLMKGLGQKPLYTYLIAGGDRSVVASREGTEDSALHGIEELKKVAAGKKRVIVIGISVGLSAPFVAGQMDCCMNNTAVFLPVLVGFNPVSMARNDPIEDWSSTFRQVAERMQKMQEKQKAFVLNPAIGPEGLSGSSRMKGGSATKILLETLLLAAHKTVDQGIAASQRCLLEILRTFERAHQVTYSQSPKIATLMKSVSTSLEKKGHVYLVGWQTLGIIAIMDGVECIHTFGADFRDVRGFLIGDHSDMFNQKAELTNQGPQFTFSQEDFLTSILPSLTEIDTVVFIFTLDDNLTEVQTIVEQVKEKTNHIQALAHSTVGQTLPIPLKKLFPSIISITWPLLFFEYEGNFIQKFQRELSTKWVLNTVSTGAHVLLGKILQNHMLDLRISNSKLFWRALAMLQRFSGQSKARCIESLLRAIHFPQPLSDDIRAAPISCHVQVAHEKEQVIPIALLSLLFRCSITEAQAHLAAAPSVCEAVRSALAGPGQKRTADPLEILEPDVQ
Summary of the method: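 GST-GCK and FLAG-GKRP (5 nM each) were combined with 2 uM S6P in pH 7.1 Hepes/MgCl2/KCl/DTT buffer, then compound and anti-FLAG XL665/anti-GST K antibodies were added. After 60 min at room temperature, HTRF 665/615 nm emission was read.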

[17] = qHTS assay for cell viability of HEK293 cells (AID 743288); settings: ATP luminescence (CellTiter-Glo), 18 h; max response: stronger effect = lower value; also: % is scaled to controls: 0 for no effect and ±100 for the full control effect; nearly all actives have a fitted effect of over 50% in size
Summary of the method: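 After 18 h compound exposure at 37 C, parental HEK293 cells (2,000/well) are lysed with CellTiter-Glo and luminescence is read following 30 min at room temperature.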

[18] = qHTS assay for cell viability of the p53RE-bla HCT-116 cell line (AID 743292); also: % is scaled to controls: 0 for no effect and ±100 for the full control effect; nearly all actives have a fitted effect of over 55% in size
Summary of the method: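 Quantitative high-throughput format: compounds in DMSO were pinned onto p53RE-bla HCT-116 cells (4,000/well) and incubated 16 h at 37 C. Total intracellular ATP, read by CellTiter-Glo luminescence, reflects viable cell number.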

Compound	max response [1]	remaining parasite growth % (stronger effect = lower value) [2]	activity, percent of control [3]	remaining proliferation (% of control), lower = more inhibition [4]	parasite growth, % of DMSO control [5] [%]	parasite growth remaining, % of DMSO control (lower = more inhibition) [6] [%]	growth, % of control [7] [%]	cell viability, % of control (lower = more cytotoxic) [8] [%]	viability (% of control) [9] [%]	Potency [10]	Potency [11]	parasite growth, % of control (lower = inhibition) [12] [%]	Potency [13]	Potency [14]	Potency [15]	outcome [16]	max response [17]	Potency [18]	Potency [1]
Cc1ccccc1C(C(=O)NC1CCCC1)N(C(=O)Cn1cnc2ccccc21)c1cccc(F)c1 (stereo not given)	-12.2% (inactive)	45.1%	58.9%	34.4%	72.9	65.6	97.9	30.2	102	inactive	inactive								
COCCNCCCn1c(C(=O)CF)c(-c2ccc(C)cc2)c2c(N)ncnc21	-16.2% (inactive)	72.8%	77.9%	35%	39	85.3	32.4	77.9	85.7	inactive		36.5	16.6 µM (active)	inactive					
CN(C)C(=O)c1ccc(S(=O)(=O)c2ccc(NC(=O)[C@@](C)(O)C(F)(F)F)c(Cl)c2)cc1	2.79% (inactive)	67.3%	97.4%		34.8	96.7	62	41.1	20.3	inactive		95.9	18.7 µM (active)	inactive	20.9 µM (active)				
NCCCC(N)(C(=O)O)C(F)F (stereo not given)	5.66% (inactive) and 8.03% (inactive)				98	95.9	107	77.2		inactive	inactive	157	inactive	inactive	inactive	inactive			
NS(=O)(=O)c1cc2c(cc1Cl)NC=NS2(=O)=O	-0.751% (inactive) and 21.2% (inactive)				88.5	91.5	105	71.6		inactive	inactive	125	inactive	inactive	inactive	inactive	-1.12% (inactive)	inactive	
CNC[C@H](O)c1cccc(O)c1	-1.17% (inactive) and 7.6% (inactive)				102	98.1	92.6	196	133	inactive		94.6	inactive	inactive	inactive	inactive	-12.3% (inactive)	inactive	
CN(C)c1ccc(Nc2nc(N)n(C(=O)c3c(F)cccc3F)n2)cc1	-28% (inactive)	4.41%	8.82%	7.62%	10.5	51.7	6.51	73.4	14.1			13.6		0.132 µM (active)	5.9 µM (active)				
CO[C@@H]1[C@H](N(C)C(=O)c2ccccc2)C[C@H]2O[C@]1(C)n1c3ccccc3c3c4c(c5c6ccccc6n2c5c31)C(=O)NC4								21.1	14.1										5.9 µM (active)
CCCn1c(=O)c2[nH]c(C34CC5CC3C[C@@H](C5)C4)nc2n(CCC)c1=O		89.8%	85.1%	59.4%	16.5	77.4	5.74	214	125	inactive		17.3							
O=C1CCC(N2C(=O)c3ccccc3C2=O)C(=O)N1 (stereo not given)	18.1% (inactive) and 27% (inactive)				93.4	88.8	114	167		inactive	inactive	142	inactive	inactive	inactive	inactive	-7.06% (inactive)	inactive	
Cc1cccc(-c2nn(C(=S)Nc3ccccc3)cc2-c2ccnc3ccccc23)n1		91.2%	87.9%	79.6%	40.4	86.3	99.5	560	91.8	inactive	inactive	66.8		inactive					
N=c1nc(N2CCCCC2)cc(N)n1O	1.66% (inactive) and 5.64% (inactive)				6.29	33.6	3.91	450		inactive	inactive	7.66	inactive	inactive	inactive	inactive			
CC(c1cc2ccccc2s1)N(O)C(N)=O (stereo not given)		101% [at 57.5 µM]	101% [at 57.5 µM]	109% [at 57.5 µM]	94.1	98.2	101	150	110	inactive		140	inactive	inactive	inactive				
CN1CCN(CCCN2c3ccccc3Sc3ccc(C(F)(F)F)cc32)CC1					108	97.5	83	55.3		inactive	inactive	101	10.5 µM (active)	23.5 µM (active)	10.5 µM (active)	inactive			3.16 µM (active)
